Experimental findings from ChEMBL document CHEMBL3988442, “University of Dundee, Small-Polar-MMV Screening Library” (2021) are described below.

Out of some 48,000 compounds screened, about 13,000 (27%) showed an effect of 50% or more. Some of the results follow.

The subject of the assay is Wolbachia pipientis. As to the kind of experiment: Anti-Wolbachia Cell-Based Screen. Type of assay: functional. The arrangement: scale not given: in the data most compounds retested in dose-response had high values. The following applies: 5 µM.
For the molecule `Cc1nc(CN2C(=O)CCC23CCN(c2ncccc2C)CC3)cs1`, the “Percent Effect” value was 91.84%. The result for `O=C(c1ccncc1)N1CCCC(c2cc(C(F)F)n3ncnc3n2)C1` (centres undefined) reads 88.08%; that for `CC(C)(C)c1nnc(CN2CCN(CC(O)c3ccccc3)CC2)o1` (centres undefined), -4.717%; that for `CC(C)C(C)NC(=O)CN1CCSCC1` (centres undefined), 15.54%. For the molecule `Cc1ccc(-n2c(COC(C)C)n[nH]c2=O)cc1`, the “Percent Effect” value is given as -8.363%. Turning to `Cc1n[nH]c(=O)c2c(NC(=O)CN3CCCC(C(F)(F)F)C3)oc(C)c12` (centres undefined), the “Percent Effect” value is given as 17.73%.

Consider `Cc1n[nH]c(C)c1CNC(=O)NC1CCCCC1`, for which the “Percent Effect” value is -5.785%. Take `CC(=O)c1ccc(OCC(C)O)cc1O` (centres undefined): the “Percent Effect” value turned out to be 100.7%.

With `Cc1ccc(CS(=O)(=O)CC(=O)NCCCOC(C)C)cc1`, the “Percent Effect” value was found to be 104.7%. To `Cc1nc(C(=O)N2CC(C)Sc3ccccc32)cs1` (centres undefined) belongs -0.9397%; to `COc1ccc(C)cc1CN1CCC(c2cc3ncccc3cn2)CC1.Cl`, 107%; to `Cn1cc(C2CCCN2C(=O)CCn2ccc3ccccc32)cn1` (centres undefined), 20.59%.

Turning to `COC(=O)c1ccccc1NC(=O)c1c(C)cn(C)c1CC(=O)O`, the “Percent Effect” value came to 101.4%. Consider `CCn1cc(CN2CCC(CCC(=O)Nc3ccccc3Cl)CC2)cn1`, for which the “Percent Effect” value is 5.103%.

Consider `Cc1noc2nc(C3CCN(Cc4ccncc4)CC3)cc(C(F)F)c12`, for which the “Percent Effect” value is given as -5.85%. To `Cc1cccc(-c2noc([C@@H]3C[C@@H](O)CN3CC3CCCCC3)n2)c1` belongs 5.786%; to `CCCN(Cc1cccnc1)C(=O)C1CCNC1` (centres undefined), -6.629%.

For the molecule `COCCC(=O)N1CCCC1c1cccc(C)c1C` (centres undefined), the “Percent Effect” value is listed as 3.518%. The result for `Cn1cccc1CN1CCC2(CC1)CCN(C(=O)c1cnccn1)CC2.O=C(O)C(F)(F)F` reads 3.989%.

For the molecule `O=C(O)CCC(=O)N1CCC(c2noc3cc(F)ccc23)CC1`, the “Percent Effect” value is listed as 117.2%. Regarding `CC(=O)NCCCSC1CCCN(c2ccccc2F)C1=O` (centres undefined), the “Percent Effect” value is reported as -23.33%.

Regarding `Cc1cccc(CN2CCc3[nH]nc(C(=O)N4CCOCC4)c3C2)n1`, the “Percent Effect” value was 9.618%. The result for `CSCC[C@H](N)C(=O)N1CC(Oc2ccccc2C)C1` reads -5.947%; that for `COc1cccc(/C=C/CCN2CCC(C(=O)N3CCCC3)CC2)c1`, -5.123%; that for `COc1nccnc1N1CCC2(CCCN(C(C)C)C2=O)C1` (centres undefined), -3.964%. To `CCNC(c1ccc(Cl)cc1)c1cccnc1` (centres undefined) belongs 74.82%. The result for `O=C(NC[C@]1(O)CN(Cc2ncccc2F)C[C@H]1O)c1cc[nH]n1` reads 112.1%; that for `O=C(Cc1ccsc1)N1CCC2(CCCN(CC3CCOCC3)C2)C1` (centres undefined), -0.5355%; that for `Cc1oc(-c2ccsc2)nc1CNC(C)Cn1cccn1` (centres undefined), -4.999%. With `Cc1ccc(-c2c[nH]c([C@@H]3COCCN3Cc3ncc[nH]3)n2)cc1`, the “Percent Effect” value is recorded as 0.7932%. The result for `Cc1cnn(CCNCc2ccc(C#N)cc2F)c1` reads -2.376%; that for `CO[C@H]1CN(Cc2nc3ccccc3n2C)C[C@@]12CCCO2`, 116%; that for `O=C(c1ncccc1O)N1CCc2c(ncnc2N2CCOCC2)C1`, -10.43%. The result for `CC(C)Oc1ncccc1CNC(=O)c1cc[nH]n1` reads 6.018%; that for `O=C(Nc1cnc2n1CCCC2)c1cccc(NC(=O)C2CCCC2)c1`, 10.86%. Consider `COc1ccccc1[C@@H]1CN(Cc2csc(C(C)=O)c2)C[C@H]1C(=O)O`, for which the “Percent Effect” value was -15.68%. For the molecule `c1ccc(C2CCCN2C2CSCCSC2)nc1` (centres undefined), the “Percent Effect” value came to 20.29%. Take `CC(C)(C)C(O)CN1CCN(C(=O)c2cccc3ncccc23)CC1` (centres undefined): the “Percent Effect” value was 5.5%.

With `Cc1nn(C)cc1-c1cc(C(F)F)n2nc(CCC(=O)O)nc2n1`, the “Percent Effect” value was 110.6%.
